74 compounds from PubChem BioAssay AID1985 (Southern Research Specialized Biocontainment Screening …, 2009) can be followed below.

One may read the inhibition as the change of the read-out against control, counted positive when it falls.

Among all 2,300 compounds or so, about 1,000 (43%) were called active. No rule for the calls is given here. The set was probably picked from earlier hits. The list shows a part of the results. Measured potencies and affinities stand elsewhere.

The assay in a line: modified counter assay using GFP fluorescence, PhoP regulon inhibitor project, dose response (AID 1985). The conditions noted are these: S. Typhi, 4 h; series mostly up to 150 µM; inhibition: at the top concentration.
For `CC(=O)NCCn1c(SCc2ccccc2C)nc2ccccc2c1=O`, the “inhibition” value was -0.79% (inactive).

For `Cc1nc(SCC(=O)N2c3ccccc3Sc3ccccc32)n[nH]1`, the “inhibition” value is 21.8% (inactive).

`CC1(C)Cc2c(sc(NC(=O)COc3ccc(Cl)cc3)c2C(N)=O)C(C)(C)N1`: the “inhibition” value was -2.39% (inactive).

Turning to `CCC1Oc2ccc(C)cc2N(CC(=O)NCC2COc3ccccc3O2)C1=O` (centres undefined), the “inhibition” value is -15.5% (inactive).

Turning to `COc1ccccc1NC(=O)CN1CCC(c2nc3ccc(C)cc3[nH]2)CC1`, the “inhibition” value is 22.9% (inactive).

Turning to `COc1ccc(C)cc1NC(=O)C1CCN(S(=O)(=O)c2c(C)noc2C)CC1`, the “inhibition” value is 1.95% (inactive).

Consider `COc1ccccc1-n1nc(C(=O)NCc2ccco2)c2ccccc2c1=O`, for which the “inhibition” value was 30.5% (inactive).

With `CC1CCN(CCCNC(=O)c2ccc3c(=O)n(Cc4ccc(Cl)cc4)c(=S)[nH]c3c2)CC1`, the “inhibition” value was 3.32% (inactive).

In the case of `O=C(O)CC12CC3CC(C1)CC(n1ncc(NCC4CCCO4)c(Cl)c1=O)(C3)C2` (centres undefined), the “inhibition” value was 3.46% (inactive).

For `CCOC(=O)c1nc(C)n(-c2cc(Cl)ccc2Cl)n1`, the “inhibition” value was -10.8% (inactive).

In the case of `O=C(CN1C2=NCCN2c2ccccc21)c1ccco1`, the “inhibition” value was 7.45% (inactive).

With `Cc1ccc(CN2C3=NCCN3c3ccccc32)cc1`, the “inhibition” value is 34.5% (inactive).

On to `COc1cccc2[nH]c3c(N4CCN(Cc5ccc6c(c5)OCO6)CC4)ncnc3c12`, for which the “inhibition” value is 21.1% (inactive).

Regarding `O=c1cc(-c2ccccc2)nc(N2CCN(Cc3ccccc3)CC2)[nH]1`, the “inhibition” value was 4.19% (inactive).

Take `c1cc2c(cc1Oc1nc(N3CCOCC3)nc(N3CCOCC3)n1)OCO2`: the “inhibition” value is 8.09% (inactive).

Regarding `Cc1ccc2nc3c(c(N)c2c1)CCN3C`, the “inhibition” value is 5.98% (inactive).

As to `CC(C)N=C(N)N=C(N)Nc1ccc(Cl)cc1`, the “inhibition” value is 30.1% (inactive).

As for `Cc1cc(NCCCn2ccnc2)n2ncc(-c3ccccc3)c2n1`, the “inhibition” value was 12.4% (inactive).

In the case of `C[C@@H](C(=O)NC1CCCC1)N1C(=O)N2CCc3c([nH]c4ccccc34)[C@@]2(C)C1=O`, the “inhibition” value is 0.62% (inactive).

For `O=S1(=O)CC=C(CSC(=S)NC2CCS(=O)(=O)C2)C1` (centres undefined), the “inhibition” value is -1.71% (inactive).

In the case of `CCc1cc(CNC(=O)C2CCC(=O)N(Cc3cccc(F)c3)C2)on1` (centres undefined), the “inhibition” value was -19.1% (inactive).

With `CC(C)NC(=O)CN1CCN(Cc2nc(C(c3ccccc3)c3ccccc3)no2)CC1`, the “inhibition” value is 5.91% (inactive).

As to `Cc1cnc(NC(=O)CN2C(=O)C3CC=CCC3C2=O)s1` (centres undefined), the “inhibition” value was -26.5% (inactive).

With `Cc1cc(NS(=O)(=O)c2ccc(Nc3nc(-c4sc(NC(=O)c5ccccc5)nc4C)cs3)cc2)no1`, the “inhibition” value is 15.4% (inactive).

As to `COc1nccnc1NS(=O)(=O)c1ccc(NC(=S)NC(=O)c2cccnc2)cc1`, the “inhibition” value was -4.26% (inactive).

In the case of `Cc1cc(NS(=O)(=O)c2ccc(NC(=O)C(C)Oc3ccc4c(C)cc(=O)oc4c3)cc2)no1` (centres undefined), the “inhibition” value is -2.24% (inactive).

With `CCc1nnc(NS(=O)(=O)c2ccc(NC(=S)NC(=O)/C=C/c3ccc(C(C)C)cc3)cc2)s1`, the “inhibition” value was 17.6% (inactive).

Consider `CC(C)n1cnnc1SCC(=O)Nc1ccc(Br)cc1F`, for which the “inhibition” value was -8.64% (inactive).

On to `COC(=O)c1ccc(C)c(NC(=O)CN2C(=O)c3ccccc3S2(=O)=O)c1`, for which the “inhibition” value is 21.6% (inactive).

As to `CS(=O)(=O)c1cnc2c(-c3ccc(F)cc3)cnn2c1N`, the “inhibition” value is -8.92% (inactive).

Consider `O=C(CCl)NC1CCCc2ccccc21` (centres undefined), for which the “inhibition” value is 19.6% (inactive).

As for `COc1ccc(NC(=O)N2CCc3ccccc32)cc1`, the “inhibition” value was 30% (inactive).

With `CCOc1ccccc1NC(=O)Nc1ccncc1`, the “inhibition” value was 14.8% (inactive).

With `Cc1ccc(NC(=O)C(=O)NCc2ccncc2)cc1`, the “inhibition” value was -2.82% (inactive).

For `S=C(NCc1ccc(Cl)cc1)Nc1ccncc1`, the “inhibition” value was 16.9% (inactive).

For `CCCCOc1ccc(-c2nnn(CC(=O)Nc3ncc(CC(=O)OCC)s3)n2)cc1`, the “inhibition” value is 15.7% (inactive).

Regarding `CCOc1ccc(N2C(=O)CN(O)C=C3N=c4ccccc4=C32)cc1`, the “inhibition” value is -16.3% (inactive).

`Cc1cccc(OCCSc2nnc(-c3ccoc3C)n2C)c1`: the “inhibition” value is 0.34% (inactive).

As to `O=C(NCCCN1CCOCC1)c1sc2cc(Cl)ccc2c1Cl`, the “inhibition” value is 25.4% (inactive).

For the compound `Cc1cccc(OCc2nnc(SCC(=O)N3CCCC3)n2C)c1`, the “inhibition” value was 0.15% (inactive).

Consider `C[N+]1(CC2COC3(CCCCC3)O2)CCCCC1` (centres undefined), for which the “inhibition” value was -16.7% (inactive).

In the case of `CCN(CC)S(=O)(=O)c1ccc2c(c1)c(C(=O)O)cn2C`, the “inhibition” value was -22.8% (inactive).

Take `Cc1nnc(SCC(=O)N(C(C)C)C(C)C)[nH]c1=O`: the “inhibition” value was -1.13% (inactive).

As for `O=C1CCCN1c1ccc(CNS(=O)(=O)c2ccc(F)cc2)cc1`, the “inhibition” value was 14.6% (inactive).

For `CCCCOc1ccc(C2=NNC(=O)CC2)cc1`, the “inhibition” value is 10.7% (inactive).

Regarding `O=C(O)c1cnn2c1NC(c1cccs1)CC2C(F)(F)F` (centres undefined), the “inhibition” value is 16.3% (inactive).

Regarding `Cc1cc2ncn(/N=C/c3ccc([N+](=O)[O-])o3)c2cc1C`, the “inhibition” value is 38.2% (inactive).

`O=C(Nc1ccccc1)c1cccnc1N1CCOCC1`: the “inhibition” value was -0.62% (inactive).

For the compound `Cc1cccc(N2CCN(C(=O)C3CCN(c4nnc(-n5cccc5)s4)CC3)CC2C)c1` (centres undefined), the “inhibition” value was -1.88% (inactive).

As for `c1ccc2c(c1)nc(N1CCOCC1)c1c3ccccc3[nH]c21`, the “inhibition” value was -20.5% (inactive).

Consider `COCCNC(=S)N=Nc1c(O)[nH]c2ccc([N+](=O)[O-])cc12`, for which the “inhibition” value is -1.84% (inactive).

Regarding `CC(=O)N1CSCC1C(=O)N1CCN(c2ccc(N3CCOCC3)nn2)CC1` (centres undefined), the “inhibition” value was -3.7% (inactive).

For `Cc1nc2ccc(NC(=O)C(F)(F)F)cc2o1`, the “inhibition” value was 27% (inactive).

With `CCn1nnnc1NCc1cccc(Cl)c1`, the “inhibition” value was -20.1% (inactive).

For the compound `O=C(NCCCn1ccnc1)c1cc2c(ccc3ccccc32)o1`, the “inhibition” value is 18.6% (inactive).

For `O=C(/C=C/c1ccc(Cl)cc1)NCCCn1ccnc1`, the “inhibition” value was -22.4% (inactive).

On to `Cc1noc(C)c1S(=O)(=O)N1CCC(Cc2ccccc2)CC1`, for which the “inhibition” value was -9.13% (inactive).

Take `CC(C)(C)c1ccc(NC(=O)COc2ccc(-n3ccnc3)cc2)cc1`: the “inhibition” value is 27.7% (inactive).

`Cc1nn(-c2ccccc2)c(C)c1/C=N/n1c(-c2ccc(C(C)(C)C)cc2)n[nH]c1=S`: the “inhibition” value is -11.4% (inactive).

In the case of `CC1CCCC(NC(=O)COC(=O)CCSc2ccccc2)C1C` (centres undefined), the “inhibition” value is -7.97% (inactive).

`O=C(Nc1ccccc1)C1=C(O)CC(c2ccc(Cl)cc2)N2CCN=C12` (centres undefined): the “inhibition” value is 12.4% (inactive).

Regarding `CNCCC=C1c2ccccc2CCc2ccccc21`, the “inhibition” value is 31.5% (inactive).

As for `CN(C)CCCN1c2ccccc2CCc2ccc(Cl)cc21`, the “inhibition” value was 20.5% (inactive).

For the compound `c1cc(N2CCCC2)ccc1C(c1nnnn1C1CCCCC1)N1CCOCC1` (centres undefined), the “inhibition” value was -19.3% (inactive).

As for `O=C(N/N=C/c1ccco1)c1cccc(NC(=O)c2cccc(Cl)c2)c1`, the “inhibition” value is 23.2% (inactive).

On to `O=C(Nc1ccc2c(c1)OCCO2)C(=S)NCc1ccccc1`, for which the “inhibition” value is -7% (inactive).

Take `Cc1cc(C)nc(SCC(=O)NCc2ccco2)n1`: the “inhibition” value was -6.91% (inactive).

Consider `Cc1ccccc1Cn1c(=O)n(CCCC(=O)NCc2ccco2)c(=O)c2ccccc21`, for which the “inhibition” value is -9.8% (inactive).

With `CC(C)CN1CCN(Cc2cnc(N3CCOCC3)s2)CC1CCO` (centres undefined), the “inhibition” value was 14.1% (inactive).

Regarding `O=C(Nc1ccc(N2CCOCC2)c(Cl)c1)c1ccc(-n2cnnc2)cc1`, the “inhibition” value is -0.71% (inactive).

In the case of `CCOc1ccc(N2CC(C(=O)OCC(=O)NCc3ccccc3)CC2=O)cc1` (centres undefined), the “inhibition” value was 0.98% (inactive).

Consider `CC(C)Oc1ccc(N2CC(C(=O)Nc3ccccc3F)CC2=O)cc1` (centres undefined), for which the “inhibition” value was -15.5% (inactive).

As for `COc1ccc2nc(Nc3ccccc3)sc2c1`, the “inhibition” value was 32.8% (inactive).

Take `COc1ccc2nc(NC(=O)Nc3ccccc3)sc2c1`: the “inhibition” value is 9.9% (inactive).
